Assay outcomes: PubChem, National Center for Advancing Translational Sciences (NCATS)
The entries come from a sample that favours hits as a whole.
HT1080 IDH1KD tx: toxicity to HT-1080 IDH1 knockdown cells (counter line); 360,000 compounds, 2% hits; AID 686971; HT-1080 IDH1 knockdown viability, ATP luminescence, 48 h; Potency, µM (doses to about 46.1 µM), inactives show top-dose activity, negative = toxicity, hits mostly cytotoxic;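 further: potency means the concentration at half of the fitted maximal effect; 0% = DMSO wells and -100% = cell-free medium wells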
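In this qHTS, HT-1080 cells depleted of IDH1 are exposed for 48 h at 37 °C to compound titrations. Toxicity is scored from CellTiter-Glo luminescence, with DMSO as full viability and medium alone as none.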
TDP1 cell CPT: growth inhibition of DT40 Tdp1-/-;hTDP1 cells with camptothecin (screen for TDP1 inhibitors). chicken DT40 Tdp1-/-;hTDP1 cells + 20 nM CPT, ATP luminescence, 48 h. Potency, µM (series often up to 46.2 µM), inactives show top-dose activity change, negative = growth inhibition, actives largely listed as inhibitors. 420,000 compounds, 12% hits. AID 686979; further: potency means the concentration at half of the fitted maximal effect; nearly all actives have a fitted effect of over 55% in size
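Chicken DT40 Tdp1-/- cells complemented with human TDP1, 400 cells/well, exposed to compounds plus 20 nM camptothecin for at least 48 h at 37 C; viability read as ATP content by CellTiter-Glo luminescence.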
TDP1 cell noCPT: qHTS for Inhibitors of human tyrosyl-DNA phosphodiesterase 1 (TDP1): qHTS in cells in absence of CPT. 420,000 compounds, 15% hits. DT40 Tdp1-/- hTDP1 cells, no CPT, ATP luminescence, 48 h. Potency, µM (series often up to 46.2 µM), without a hit: at the highest dose activity change, negative = growth inhibition, hits mostly inhibitors. AID 686978, 2013; further: potency means the concentration at half of the fitted maximal effect; nearly all actives have a fitted effect of over 55% in size
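DT40 Tdp1-/-;hTDP1 cells, no CPT (DMSO vehicle only), 400 cells/well; compounds pin-transferred; ≥48 hr, 37 °C; CellTiter-Glo 30 min RT dark, luminescence read.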
IL1B secr inh: inhibitors of inflammasome signaling (IL-1 beta secretion) | THP-1 LPS/ATP IL-1B secretion, AlphaLISA, 16 h; active compounds read low | 360,000 compounds, 4.7% hits | activity change, % at 57.5 µM; in the data active means activity change below about -50%; inconclusive means mostly about -30% to -49%
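THP-1 cells pretreated 1 hr with compounds (up to 57.5 uM final), then stimulated with LPS (250 ng/mL final) plus ATP (1.25 mM final); secreted IL-1B measured by AlphaLISA after 16 hr, decreased signal indicating inhibition.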
HT1080-NT tox: kills 2HG-producing HT-1080-NT fibrosarcoma cells | HT-1080-NT fibrosarcoma viability, CellTiter-Glo ATP luminescence, 48 h | Potency, µM (highest dose often 46.1 µM), inactives show top-dose activity, negative = less viability, actives largely listed as cytotoxic | 360,000 compounds, 1.6% hits | AID 686970;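 further: NT is the 2HG producing partner of a matched IDH1 knockdown line; potency means the concentration at half of the fitted maximal effect; 0% = DMSO-treated cells and -100% = media-only wells without cells; nearly all actives have a fitted effect of over 55% in size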
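A 48-hour cytotoxicity screen used HT-1080-NT cells plated 2 hours before compound delivery. ATP-based CellTiter-Glo luminescence measured viability, normalized to DMSO and no-cell controls.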
ALOX12 inh: ALOX12 (human) lipoxygenase inhibition; P18054; purified 12hLO, xylenol orange hydroperoxide absorbance; Potency, µM (doses to about 108 µM), for the others: top-dose activity change, negative = inhibition, hits mostly inhibitors; 580,000 compounds, 1.1% hits; AID 1671190; further: potency means the concentration at half of the fitted maximal effect
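Purified human 12hLO (150 nM final) in 25 mM Hepes, 0.01% Triton X-100, pH 7.0 was preincubated 15 min at room temperature with compound. Then 40 uM arachidonic acid was added, 30 min. Hydroperoxide was read by Fe-XO absorbance ratio 573/405 nm.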
Numbers without * were called inactive; ? = inconclusive; / = not tested or not shown; [ ] = dose if it differs, or a comment. Unless noted, the call rests on the fitted dose curve; in most records, active means well fitted curve in the direction sought with a large enough effect; inconclusive means small, poorly fitted or top-dose-only effect, or another doubt; inactive means no such curve, though single readings can be large; an effect the other way counts as inactive or inconclusive. Unless noted, on the % scale 0 is the no-effect control and ±100 the full control effect.

SMILES	HT1080 IDH1KD tx	TDP1 cell CPT	TDP1 cell noCPT	IL1B secr inh	HT1080-NT tox	ALOX12 inh
CN1C[C@@H](NC(=O)Nc2ccccc2)C[C@H]1c1nc(-c2ccccc2)no1	/	/	/	/	/	28µM*
NC1CCC(n2cc(C(=O)NCc3noc(-c4ccccc4)n3)nn2)CC1 (stereo not drawn)	/	/	/	/	/	26%
O=C(Nc1ccc([N+](=O)[O-])cc1)Nc1ccc(N2CCOCC2)c2nonc12	10%	21µM*	23µM*	?	-5%	?
CCc1ccc(NC(=O)CSc2ccc(-c3sc(-c4ccccc4)nc3C)nn2)cc1	/	?	12µM*	/	/	0%
Cc1ccc(Oc2ccc(C(=O)NCc3ccncc3)cc2)cc1	?	?	23µM*	-51*	?	9%
O[C@H]1CN[C@H](c2nc(-c3ccc(OC(F)(F)F)cc3)no2)C1	/	/	/	/	/	21%[176 µM]
COc1ccc(CCNC(=O)c2cc(CC(C)C)on2)cc1OC	-1%	?	16µM*	11	6%	-3%
Cc1ccc(CN(Cc2ccco2)C(=O)COc2cccc(C)c2C)o1	/	16µM*	18µM*	/	/	0%
CC(=O)N(Cc1cccnc1)c1nc2c(F)cc(F)cc2s1	/	?	?	/	/	-20%
CN(C)C(=O)/C(=C\c1ccc(-c2cccc([N+](=O)[O-])c2)o1)NC(=O)c1ccccc1	-9%	15µM*	16µM*	-16	0%	2%
COc1ccc(-c2cnc3[nH]cc(CC(=O)NC4CCC(O)CC4)c3c2)cc1 (stereo not drawn)	/	/	/	/	/	-13%[176 µM]
O=C1NC[C@H](Cc2ccc(O)cc2)N(C[C@@H]2CCCN2C[C@H](Cc2ccc(O)cc2)N2C[C@H](Cc3ccccc3)N(CC3CCCCCC3)C(=O)C2=O)C1=O	0%	?	?	-25	-14%	?
CCOC(=O)c1[nH]c(C)c(C(=O)OC(C)C(=O)Nc2ncc(Cl)cc2Cl)c1C (stereo not drawn)	-29%	18µM*	?	-17	-24%	-4%
CCCCc1nc(CN2CCN(c3cccc(F)c3C#N)CC2)no1	/	/	/	/	/	-23%
Cc1ccccc1CN1Cc2cccc3c2[C@H](C=CC3)CC1=O	/	11µM*	10µM*	/	/	/
CCOc1ccccc1CNC(=O)CCc1c(C)nn(-c2ccc(N3CCOCC3)nn2)c1C	/	?	?	/	/	-23%
COCCCNc1nc(N)c([N+](=O)[O-])c(Nc2cc(OC)ccc2OC)n1	-8%	0%	?	/	-7%	0%
C[C@@H]1ON(C)[C@H]2C[C@H]3c4[nH]c5ccc(-c6ccc7c(c6)OCO7)cc5c4CCN3C(=O)[C@@H]12	?	13µM*	9.2µM*	0	?	?
S=C(NCCCN1CCOCC1)N1CCN(c2cccc(Cl)c2)CC1	?	?	18µM*	?	?	-20%
CCOC(=O)Nc1nc(C)c(C(=O)c2ccc(Cl)cc2)s1	-12%	?	?	6	-4%	34%
CCCCCCn1c(SCCC(C)C)nc2c1c(=O)[nH]c(=O)n2C	/	/	/	/	/	3%
O=C(c1cnccn1)N1CCCC(Cc2noc(-c3ccccn3)n2)C1 (stereo not drawn)	/	/	/	/	/	30%
COc1ccc(C(=O)Nc2cccc(S(=O)(=O)NC3=NCCCCC3)c2)cc1	-2%	-28%	-27%	21	-1%[9.24 µM]	5%
O=C(Cc1cccs1)Nc1nc2c(s1)CCCC2	1.1µM*	?	?	-11	?	-11%
